Test results published in PubChem BioAssay AID1490 (National Center for Advancing Translational Sciences (NCATS), 2009).
About 11,000 (3.5%) of roughly 310,000 compounds were called active. Another 4% or so got no clear call; they are omitted. Calls come from the whole dose curve; as a rule, active = well fitted inhibition curve with a large enough effect; inconclusive = small, poorly fitted or top-dose-only effect, or another doubt; inactive = no such curve, though single readings can be large or run the other way. The entries come from a sample that favours actives as a whole.

Target: 4'-phosphopantetheinyl transferase ffp (Bacillus subtilis) (UniProt Q9F4F7)
Assay: qHTS Assay for Inhibitors of Bacillus subtilis Sfp phosphopantetheinyl transferase (PPTase);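 note: the enzyme is Sfp with the accession as filed and its product quenches rhodamine fluorescence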;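 for largest response in the series, negative = inhibition: 0% = enzyme reaction without inhibitor and -100% = no enzyme wells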
Conditions: Biochemical Sfp PPTase activity
Outline: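 Step 1, compound plus 15 nM Sfp-PPTase, 15 min, room temperature. Step 2, add rhodamine-CoA (5 uM) and BHQ-2-YbbR (12.5 uM). Step 3, read 525/598 nm fluorescence at 0 and 30 min.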
Potency is the fitted concentration of half-maximal effect.

Compound	largest response in the series, negative = inhibition	Potency
COc1ccc(C(=O)CCC(=O)Nc2ccc(Cl)cc2)cc1	9.46% (inactive)	
CCOC(=O)c1ccc(NC(=O)CNC(=O)c2ccco2)cc1	7.8% (inactive)	
Cc1c(C(=O)NC(C)C2CC3CCC2C3)cccc1[N+](=O)[O-] (configuration not stated)	6.2% (inactive)	
C[C@H]1Cc2c(COc3ccccc3)nc3c(c2CO1)CN(C(=O)NCc1ccco1)CC3	2.41% (inactive)	
CNS(=O)(=O)c1ccc(NC(=O)Nc2ccc3c(c2)OCO3)cc1	-9.71% (inactive)	
O=S(=O)(Cc1nnnn1-c1ccc(Br)cc1)c1ccc(F)cc1	6.04% (inactive)	
NC(=O)C1CC(=O)N(c2ccc(OCC(=O)NCc3ccccc3)cc2)C1 (configuration not stated)	23.9% (inactive)	
CC(C)c1nc(CNC(=O)CC2C(=O)NCCN2Cc2cccc(F)c2F)cs1 (configuration not stated)	7.23% (inactive)	
Oc1ccc(Br)cc1/C=N/Nc1ccccn1	5.24% (inactive)	
CC1CCCCN1C(=O)Cn1c(=O)oc2cc(S(=O)(=O)N3CCCCC3)ccc21 (configuration not stated)	10.7% (inactive)	
CCOc1cc(N2CCOCC2)c(OCC)cc1NC(=O)COc1cccc2cccnc12	1.6% (inactive)	
CC(C)(C)c1nnc(NC(=O)C2c3ccccc3Oc3ccccc32)s1		2.82 µM (active)
O=C(CN1CCN(c2ccc(O)cc2)CC1)Nc1cc(S(=O)(=O)N2CCOCC2)ccc1Cl		79.4 µM (active)
CN1CCN(c2ccccc2NC(=O)COc2ccc(C3CCCCC3)cc2)CC1	-19.2% (inactive)	
Cc1ccc(C)c(SCc2nc3sc(C(=O)O)c(C)c3c(=O)[nH]2)c1	-17.2% (inactive)	
CC1CC(=O)N(CC(=O)Nc2cccc(Cl)c2)c2ccccc2S1(=O)=O (configuration not stated)	12.1% (inactive)	
CC[C@H](C)[C@H](NC(=O)[C@H](Cc1ccc(O)cc1)NC(=O)[C@@H](NC(=O)[C@H](CCCN=C(N)N)NC(=O)[C@@H](N)CC(=O)O)C(C)C)C(=O)N[C@@H](Cc1cnc[nH]1)C(=O)N1CCC[C@H]1C(=O)N[C@@H](Cc1ccccc1)C(=O)O	-1.37% (inactive)	
O=C(Nc1ccc(NC(=O)c2cccs2)cc1)c1ccc2ccccc2c1	-1.36% (inactive)	
O=C(c1ccncc1)N1CCC2(CCCN(C(c3ccccc3)c3ccccc3)C2)CC1	-0.961% (inactive)	
CC1=NOC(=O)/C1=C\c1ccccc1	-4.08% (inactive)	
COc1ccc(CCNc2nc(-c3cccc(NC(C)=O)c3)cs2)cc1OC	-23.9% (inactive)	
COc1ccc(CCNC(=O)CCc2cn(C)c3ccccc23)c(OC)c1	10.4% (inactive)	
CCOC(=O)C1=C(C)N=C2c3ccccc3C(=O)C2C1c1ccc(Br)cc1 (configuration not stated)	10.1% (inactive)	
Cc1ccccc1-c1nc(N(C)Cc2ccco2)c2ccccc2n1	-22.5% (inactive)	

Compound	largest response in the series, negative = inhibition	Potency
S=c1[nH]c2ccccc2c2ccccc12		50.1 µM (active)
CCCn1c(C2CCCN2c2nc(-c3ccc(C)cc3)cs2)nc2cc(Cl)c(N3CCCCC3)cc21 (configuration not stated)	-23.2% (inactive)	
COC(=O)Nc1ccc(S(=O)(=O)Nc2cc(OC)nc(OC)n2)cc1	-10.4% (inactive)	
CC(O)c1ccc(OCCN(C)c2ccccn2)cc1 (configuration not stated)	-0.377% (inactive)	
NS(=O)(=O)c1ccc(NC(=S)NNC(=O)c2cccs2)cc1		15.8 µM (active)
CN1C(=O)C(CC(=O)Nc2ccccc2)S/C1=N/c1nccs1 (configuration not stated)	15.1% (inactive)	
C=CCn1c(CCNC(=O)c2cccs2)n[nH]c1=S		7.94 µM (active)
CCOc1cc(/C=N/NC(=O)c2cc(-c3ccccc3)nc3ccccc23)ccc1O	10.1% (inactive)	
CC1CN(C(=S)Nc2ccccc2F)CC(C)O1 (configuration not stated)	-11.5% (inactive)	
C=CC1=C2C=C(C3CC3)N(C(CO)CO)C=C2C(=O)C(C)(OC(=O)c2ccco2)C1=O (configuration not stated)	11.3% (inactive)	
CCOC(=O)c1c(C)[nH]c2c1-c1ccccc1C(=O)C2=O	4.96% (inactive)	
C[n+]1ccccc1C1CCCC/C1=N\Nc1ccc([N+](=O)[O-])cc1[N+](=O)[O-] (configuration not stated)	-1.83% (inactive)	
CC(=O)Nc1ccc(OCC(=O)NCc2ccc(C)cc2)cc1	11.1% (inactive)	
COC(=O)C(CC(=O)Nc1cc(C)ccc1C)Nc1ccccc1OC (configuration not stated)	28.6% (inactive)	
COc1ccc(-c2nc3c(c4c2C[C@H](c2ccccc2)OC4)CN(C(=O)C2CC2)CC3)c(C)c1	12.8% (inactive)	
CCOC(=O)C1(Cc2cccc(OC)c2)CCN(C(C)CC(C)(C)O)CC1 (configuration not stated)		35.5 µM (active)
C=CCn1cnc2scc(-c3ccccc3)c2c1=O	10.8% (inactive)	
O=C(CSc1nc2ccccc2o1)N/N=C/c1ccccc1C(=O)O		44.7 µM (active)
Cc1ccsc1-c1cc(C(=O)O)c2c(ccc3ccccc32)n1	5.93% (inactive)	
C/C(=N\NC(=O)c1cc(-c2ccc(O)cc2)nc2ccccc12)c1cccnc1	0.726% (inactive)	
O=C(COC(=O)c1cccs1)NCc1cccs1	10.5% (inactive)	
O=c1[nH]c(=S)[nH]c2[nH]c(=S)[nH]c12		3.16 µM (active)
CC(C)(C)c1cc[n+](-c2[nH]c(=O)sc2/C=N/N=C(\[O-])c2ccccc2)cc1	-4.09% (inactive)	
